According to PubChem BioAssay (NCI):
Compounds without any hit were thinned out: in the full panel of roughly 83,000, 20% have a hit.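 How to read the values: 0–100, growth inhibition (40 = 60% inhibited); 0, no net growth; -100 to 0, cell death (-40 = 40% of starting cells died; -100 = all dead).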 Unmarked numbers belong to inactive results. Calls of active or inactive are those of the source. Rule for the calls: active = growth percent below 10; inactive = the rest.

Tests used:
Assay in all cases: NCI-60 one-dose screen, 48 h (100 = growth as untreated, 0 = no growth, -100 = all killed)
Details in all cases: 10 µM
RPMI-8226 leukemia = tested on: RPMI-8226 leukemia
OVCAR-5 ovarian = tested on: OVCAR-5 ovarian
OVCAR-4 ovarian = tested on: OVCAR-4 ovarian
SK-OV-3 ovarian = tested on: SK-OV-3 ovarian
IGROV1 ovarian = tested on: IGROV1 ovarian
OVCAR-3 ovarian = tested on: OVCAR-3 ovarian
HS 578T breast = tested on: HS 578T breast
NCI/ADR-RES ovarian = tested on: NCI/ADR-RES ovarian
T-47D breast = tested on: T-47D breast
BT-549 breast = tested on: BT-549 breast
MDA-MB-435 melanoma = tested on: MDA-MB-435 melanoma
SW-620 colon = tested on: SW-620 colon
MCF7 breast = tested on: MCF7 breast
HCT-116 colon = tested on: HCT-116 colon
HCC-2998 colon = tested on: HCC-2998 colon
KM12 colon = tested on: KM12 colon
OVCAR-8 ovarian = tested on: OVCAR-8 ovarian

Row | Structure (SMILES) | growth (RPMI-8226 leukemia) | growth (OVCAR-5 ovarian) [%] | growth (OVCAR-4 ovarian) | growth (SK-OV-3 ovarian) | growth (IGROV1 ovarian) | growth (OVCAR-3 ovarian) | growth (HS 578T breast) | growth (NCI/ADR-RES ovarian) | growth (T-47D breast) | growth (BT-549 breast) | growth (MDA-MB-435 melanoma) | growth (SW-620 colon) | growth (MCF7 breast) | growth (HCT-116 colon) | growth (HCC-2998 colon) | growth (KM12 colon) | growth (OVCAR-8 ovarian)
1 | CCCC1(CC(=O)O)OCCc2c1[nH]c1ccccc21 (configuration not stated) | 99.9% | 88.6 | 74% | 217% | 114% | 109% | 101% | 107% | 194% | 119% | 106% | 115% | 102% | 107% | 69.9% | 102% | 
2 | COc1ccc(OC)c2c1C(=O)CC2C (configuration not stated) | 106% | 112 |  |  | 100% | 101% | 98.2% | 108% | 98.8% | 120% | 102% | 105% | 99.6% | 111% | 113% | 103% | 105%
3 | CCOCCOCCOCCOCCOCCOCCOCCOCCOCCO (tested in a mixture with another compound) | -33.3% (active) |  | 21.3% | 38.2% | 30.2% | -16.8% (active) | 39.6% | 55.7% | 16.6% | -52.7% (active) | 19.4% | 18.6% | 3.56% (active) | 3.57% (active) | 9.05% (active) | -18.3% (active) | 5.89% (active)
4 | COC(=O)[C@@H]1[C@H](O)[C@H](C)[C@H](O)[C@@](C)(O)/C=C\C=C(C)C(=O)Nc2c(C)c(OC(C)=O)c3c(c2O)C(=O)C(C)=C2OCOC(=C23)C(C)=C[C@@](C)(O)[C@H](O)[C@@H](C)[C@H]1OC(C)=O | -13.2% (active) | 97.7 | 117% | 117% | 88.4% | 112% | 110% | 114% | 102% | 105% | 105% | 124% | 114% | 114% | 120% | 112% | 
5 | COc1cc(Cc2cc(-c3ccc(Cl)cc3)n[nH]c2=O)ccc1O | 47.9% | 115 |  | 98.6% | 112% | 96.1% | 73.2% | 126% | 91% | 95.2% | 110% | 109% | 87.2% | 101% | 131% | 105% | 92.6%
6 | O=C1ON=[N+](c2ccc(Cc3ccc([N+]4=NOC(=O)C4CN4CCOCC4)cc3)cc2)C1CN1CCOCC1 (configuration not stated) | 60.5% |  | 53.9% | 88% | 62.3% | 89.1% | 64% | 63.4% | 56.1% | 60.7% | 4.71% (active) | 67.7% | 45.6% | 63.7% | 80.5% | 54.3% | 80.9%
7 | Cc1cccc2c(NCCN(C)C)c3cccc(C(=O)NCCN(C)C)c3nc12 | -34.6% (active) | 26.1 | -44% (active) | 19.7% | -61% (active) | 13.9% | 10.2% | -3.11% (active) | 29.3% | 18.2% | 8.12% (active) | 4.11% (active) | 2.67% (active) | 8.86% (active) | -22.8% (active) | -27.6% (active) | 
8 | CN1CCCNc2c(c(=O)c2=O)NCCCN(C)CCCNc2c(c(=O)c2=O)NCCCN(C)CCCNc2c(c(=O)c2=O)NCCCN(C)CCCNc2c(c(=O)c2=O)NCCCN(C)CCCNc2c(c(=O)c2=O)NCCCN(C)CCCNc2c(c(=O)c2=O)NCCCN(C)CCCNc2c(c(=O)c2=O)NCCC1 |  | 99.6 | 66.5% | 29.4% | 47.6% | 35.9% | 85% | 64.9% | 14.7% | 67.1% | 21.1% | 41% | 74.1% | 59.2% | 70.6% |  | 18.9%
9 | CN(C)CCN1C(=O)c2cccc3cc(N)cc(c23)C1=O | 1.78% (active) | 47.2 | -5.76% (active) | 36.9% | -39.9% (active) | 56.2% | 57.6% | 32.3% | 12.4% | 46.9% | 33.7% | 21% | 7.96% (active) | 13.7% | 15.4% | 28.8% | 
10 | COc1cccc(C2C3=C(COC3=O)N(CCO)c3cc(OC)ccc32)c1 (configuration not stated) | 20.6% | 27.5 | 59.2% | 21.6% | 24.3% | -50% (active) | 15.5% | -12.5% (active) | 62.1% | 16.9% | -44.7% (active) | 21% | 23% | 10.6% |  | -5.83% (active) | 
11 | COc1ccc(-c2csc(NC(=O)CSc3nc(C)c(-c4ccccc4)n3Nc3ccccc3)n2)cc1 | 30.7% | 81.2 |  | 88.3% | 41.8% | 56.6% | 19.8% | 12.1% | 24.8% | 63.5% | 56.1% | 70.2% | 41.7% | 36.4% | 78.7% | 41.5% | 31.7%
12 | O=C1OCC2=C1C(c1cccc(Br)c1)c1cc3c(cc1N2CCO)CCC3 (configuration not stated) | 19% | 22.4 | 54.6% | 28.8% | 20.3% | -62.5% (active) | 6.91% (active) | -5.39% (active) | 71.5% | 15.7% | -40% (active) | 17.5% | 21.4% | 6.12% (active) |  | -47.5% (active) | 
13 | N=C(N)c1ccc(-c2ccc(-c3cccs3)s2)cc1 |  | 67 | -19.8% (active) | 65.9% | 94.9% | 36.7% | 104% | 56.1% | 55.1% | 93.2% | -85.9% (active) | -66.2% (active) | -79.4% (active) | -67.1% (active) | -69.5% (active) |  | -14% (active)
14 | COc1ccc(NC(=O)CSc2nc3ccccc3c(=O)n2CCc2ccccc2)cc1 |  | 101 | 97% | 75.5% | 82.3% | 90.4% | 51.2% | 85.2% | 93.3% | 91.8% | 90.5% | 89.1% | 89.9% | 87.6% | 106% | 84.4% | 60.7%
15 | CCOC(=O)CCC(NC(=O)c1ccc(N)cc1)C(=O)OCC (configuration not stated) |  | 89.6 | 95.7% | 109% | 105% | 106% | 113% | 102% | 101% | 44.8% | 117% | 107% | 103% | 106% | 105% | 106% | 105%
16 | CC1(O)CCC2CC3OC3(C)CCC3OC3(C)CCC1C2(C)C (configuration not stated) |  | 109 | 109% | 104% | 89.5% | 69.4% | 89.4% | 109% | 104% |  | 107% | 99.6% | 103% | 100% |  | 111% | 83%
17 | Oc1[nH]c2cc(Cl)ccc2c1/C=c1/ccc2c(c1)N=C(c1cc(F)cc(F)c1)N=2 |  | 75.5 | 48.8% | 1.53% (active) | 43% | -50.4% (active) | 17.3% | 2.67% (active) | 30.9% | 37.5% | -32.5% (active) | 24.8% | 11% | 18.8% | 58% | 13.1% | 30.5%
18 | O=S(=O)(NCCCNc1nccc(-c2c(-c3ccc(F)cc3)nc3sccn23)n1)c1ccc(F)cc1 |  | 62.7 | 57.5% | 59.7% | 18.6% | 55.4% | 66.8% | 31.3% | -2.52% (active) | 52.8% | 20.6% | 47.1% | 32.8% | 28.9% | 37.6% | 27.8% | 17.7%
19 | COc1cccc(NC(=O)c2sc3nc4c(cc3c2N)C(O)CCC4)c1 (configuration not stated) |  | 50.3 | 49.1% | 24% | 27.7% | -34.6% (active) | 29.7% | 8.86% (active) | 62.1% | 44.4% | -32.5% (active) | 23.8% | 15.5% | 12.3% | 19.6% | 16.7% | 17.5%
